# Assay results taken from the supplement of paper PMC10338343.
# ± gives the standard deviation.
# Test system: MILI (PIWIL2) piRISC loaded with L1MC piRNA (26 nt)
# Test: pre-steady-state target cleavage rate (min^-1); guide: L1MC piRNA 5'p-UAACUAAAUACUAUGCAAGCUGUAGG; MIWI and MILI are mouse PIWI proteins and EfPiwi is from a freshwater sponge; tags in brackets are library labels; higher = faster piRNA-guided slicing of the target
# Settings: auxiliary factor: 500 nM mouse GTSF1
# Summary of the method: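 A burst-and-steady-state fit was used to obtain the pre-steady-state cleavage rate. The input data were sequencing reads of uncleaved targets, normalised to depth and to weakly complementary targets, from a […] transcribed, DNA-blocked target RNA library mixed with 1 nM active affinity-purified piRISC holding one synthetic guide, with or without 500 nM GTSF1 partner protein, in HEPES–potassium acetate buffer at 33 °C for 0–8 or 0–960 min. Three trials were pooled and k3 was capped at 0.0001 min^-1.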
# 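Note: 1 nM active piRISC with 0.1 nM target library at 33 °C single turnover.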
row,Sequence,pre-steady-state target cleavage rate
1,UCCUGGAUGUCGAUGCAUAGUAUUUAGUGUA,0.149 ± 0.045
2,UCCUCCUACAGCUUGCAAUGUAUUUAGAAA,0.0725 ± 0.016
3,UCCUGGAACAGCUUGCAUAGUAUUAUCUUA,0.0578 ± 0.015
4,UCCUGGAUGUGGUUGCAUAGUAUUUACUUA,0.00985 ± 0.0096
5,UCCUGGAUGUCCUUGCAUAGUAUUAUCUUA,0.0177 ± 0.0079
6,UCCUGGAUGUCGUUGCUUAGUAUUUAGAUA,0.0162 ± 0.0057
7,UCCUGGAUGAGCUUGCAUAGUUUUUACUUA,0.00548 ± 0.0051
8,UCCUGCUUGUGCUUGCAUAGUAUUUUCAAA,0.00521 ± 0.0042
9,UCCUGCUACAGCUUGCAUAGUAUUUUGAAA,0.112 ± 0.029
10,UCCUGGAUGUCGAAGCUUAGUAUUUAGUUA,0.00685 ± 0.0029

# Same assay, conditions: auxiliary factor: none (no GTSF1)
row,Sequence,pre-steady-state target cleavage rate
1,UCCUGGAUGUCGAACGUUAGUAAUUAGUUA,< 0.0001
2,UCCUGGAUGUCGAUCCAUAGUAUUUAGAUA,< 0.0001
3,UCCUGGAUGUCGAACCAAAGUAUUUAGUAA,< 0.0001
4,UCCUGGAUGUGCUUCCAUAGUAUUUAGAUA,< 0.0001
5,UCCUGGAUGUGCUUGCAUAGAUAUUUAGUUA,0.00495 ± 0.0023
6,UCCUGGAUGUGCUUGCAUACUUUUUAGUUA,0.0037 ± 0.0027
